The campaign covered roughly 53,000 sequences. About 3,700 (7%) were called active. The entries come from a sample that favours actives as a whole. Values without a mark were called inactive.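 How the source made its calls: active means gene knockdowns whose robust z-score for IL-1 alpha signal is at least 2 or at most -2, so actives lie on both sides; inactive means the rest.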

The nature of this assay: Components of the Cytosolic LPS Sensing Pathway: Gene Identification via Genome-wide siRNA Screen.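 Further: robust z of the log signal after scaling to non-targeting control siRNA wells of the plate.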 The settings on record: RAW264.7 macrophages, IL-1a HTRF, actives lie on both sides, screened at 100 nM (by protocol), cells primed 5 h with Pam3CSK4 first. An outline of the steps:
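Using IL-1a HTRF as read-out, the screen measured release from RAW264.7 cells after 48h siRNA knockdown (100 nM), 5 h Pam3CSK4 priming and 24 h cytosolic LipidA. Values were expressed relative to negative-control wells as robust z-scores.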
Consider GGUAGACCUUUUGUCACGGTT against Cers2, for which the z-score is -0.0497.
As for GCGCAAUGACGAUAAACUCTT against Sema3f, the z-score is 0.534.
As for GGAAGAUCAGCCAUACUAGTT against Klrb1f, the z-score is 2.12 (active).
Next, GGCCAUCACACACAGAAACTT against Pla2g2f: -0.505; GGAACACCUACAGUAUAAATT against Cdc123: -0.39; GCCUGUUCCGCCAUUCAUGTT against Flii: -0.2.
Under GGUAACAUCUAUAUAUCACTT against Rb1 stands 1.56; under CGUAUUGUUUCCUAGCACATT against Arhgef38, 2.08 (active).
Regarding CCCUCGGUGCCUAAUAAAUTT against Hsd17b10, the z-score was -0.0731.
Next, GCAGAUUUUGACUAAAGGATT against Sbds: -0.747; GGCUCUGCCAUUUUCCCUUTT against F12: -1.24.
For GUCAGUAUGGAGCGAUGGGTT against Zmiz2, the z-score was 0.695.
Under GCCAUAUGGGCAGAUGUUUTT against Sec24b stands -0.682; under GCUACGGAUGCUUUUCAAATT against Ube2i, -0.351; under GGAGUGAUUCAGUGAAAACTT against Iqcf3, -0.289.
Turning to CCAGACGCGUAACUGCUACTT against Cox6b2, the z-score is 3.26 (active).
In the case of CCAUUUAUGGAAUACACCUTT against Tmem150b, the z-score is 0.0118.
Next, GCGUAUUUGGUGUUAAAAATT against Iars: 0.417; CCUGGAAUGUAUUUGUUAUTT against Nkain2: 0.0256; GGAGUUUGGAACUUCCAACTT against Tcf21: 2.79 (active).
For GGAUACUGCCAUUCAUAGGTT against Cstdc2, the z-score was -0.182.
Under GCUACUCAGUCAUUGAGCCTT against Tatdn2 stands -1.85.
Under CCUCACCAGGUAAAUUUUUTT against Ro60 stands -1.25; under GGAAAUGAAGCUCAUGGAATT against Dcdc5, -1.44.
Under “GGCCUAUGCGAAAAUCUGUTT against Camk2b” stands -1.14; under GCAUCGUGUGCAAGAUCCUTT against Atp4b, 2.74 (active).
As for GCUCCAGCUUGCACUCUUGTT against Trp53i13, the z-score is 1.36.
Under GGUUUGCUGAGAAAUUAACTT against Btg3 stands 0.958; under GGGCUACUUCCUGACUAAATT against Ube2s, -0.505; under GGACCUUUUUUGUUCAAAATT against Rasd1, 0.157.
As to CCAGAUACUUCUCAUGGCGTT against Dipk1b, the z-score is -0.0671.
Next, GGUAGGUCGUCGAGAAUACTT against Prss44: 0.17.
Next, GCUCAACAAAGCCUGUUCGTT against Zp3: 2.35 (active); GCAUUACCAAAAGCAGUCUTT against Lyn: -1.46; GCUUAGCUGUUAUGUUUUUTT against Atp6ap1: 1.81.
As to GGCAUUUCUGUUCUGUAAGTT against Sh3bgrl, the z-score is -0.783.
Under CCAAUGCCGCCAGAAGUUATT against Siah2 stands 0.295; under GGACGAGUGCCUGUUUUCATT against Med8, 4.09 (active); under GGGAUCCCGCAAAAUCAGATT against Osm, 0.63.
Under GGAAUUUGUGACCAACUAUTT against Rbm4b stands 1.07; under GGUCUUGUGGUGGUACUACTT against Elovl2, 1.77; under GCUAGAUAUCCGGAACCAATT against Ndufv3, -0.752.
On to GGAUCUCGCUGGCAAUAAUTT against Gpr45, for which the z-score was -0.222.
Under GGAUAGCAAAUUCAUCACATT against Ptprg stands -0.214.
Next, GCGGUAUGAGAAGGUUCCATT against Rap2a: 3.48 (active); CCACUCAUUGUUCAUGGAATT against Olfr1490: 0.798.
Take GGUGAAGGUGCCUUCCAAATT against Il27ra: the z-score is 2.91 (active).
Next, GCUGUAUCCAGCUUUUCGGTT against Tcf3: -0.43.
Under GGUGAAUCUAUUUACCUGCTT against Fam71d stands 0.317; under GGUGGCUCUCCAAGUUCUATT against Uchl4, -0.279; under GGUGUCCCUUAAUGUGUCCTT against Heg1, 0.671.
Next, GGUACAGCUGGUUCUCUUUTT against Olfr1018: 1.2; GGAGGAUUGUCCACAUGGATT against Ccl27a: 4.32 (active).
Turning to GCACUGGAAUCAAACCAUCTT against Ppp2r5b, the z-score was 0.444.
Next, GGGACCAGAUGAAGAAGGATT against Coq4: 0.267; CCGUGCACAACAUUGCCUATT against Qtrt1: -0.552.
Under CCCUCAUUUACUCUAGUAATT against Defb12 stands 0.714; under GGUUCCUUUAACUUUGGUUTT against A730089K16Rik, 2.18 (active).
Consider CCGUCGUGGGUGAUAUCAUTT against 2310022A10Rik, for which the z-score is -0.0389.
Under GGAGGAAACACAUCAUUUGTT against Tmem131 stands 1.15; under GGACUCUGUAGUUGAAGAUTT against Pogz, -0.882.
Next, GGAGUUUCGCAUGAGCCUGTT against Shroom1: -0.0803; GGAGUACAGCAUCUCAGCATT against Cacng1: -2.17 (active).
Under GCAGCCAAGUGGGUAACUUTT against Nicn1 stands 0.474; under GGCUACAGCCGUCAAAGAUTT against R74862, -0.091.
Regarding GGAAACCUUUUCAUUAACATT against Il23r, the z-score is 0.138.
As for GGACAACCUUUACUUCUCUTT against Rhox9, the z-score was -2.78 (active).
Next, CCAAUAAGUGACCUUUUUUTT against Tmprss11b: -0.989.
Under GGAAGAUCCGCUUCAACGUTT against Mab21l4 stands 1.2; under GGAAGAAGCAAAGAACUAUTT against Spg20, 0.552; under GGCAAAAUGAUCUGCUUUCTT against Trim69, -0.125.
Next, CCUUAAGCAGAGUUCAAAGTT against Timm22: 0.197; GGGAGUUAUAUUAGUCUAUTT against Rab18: 0.436; CCCUUGAUUACACCACAGUTT against Cfc1: -2.6 (active).
Turning to GGUGAAGGUGAACAAGGACTT against Myh9, the z-score was 2.92 (active).
Under GCACUAAGCUUUAUUCAUCTT against Mast2 stands -0.0104; under GGAUAAAGGCAAAGACAAATT against Rsrc1, 0.891; under GCAACACACUGCUUCCUGGTT against Tmem19, -1.38.
Next, GGAUGCUCAUGCUAAGCAGTT against Krt7: 0.547; GGGACUGCAUACUUAAGUUTT against Amacr: 1.31.
Under GCCAAGGUUAUCAUGAAUGTT against F13a1 stands -0.141.
As to GGCGAAAUCUGCUAGAGUATT against Tppp3, the z-score is 2.3 (active).
On to GGGAAAGAAUGGUGUGGAATT against Dlx4, for which the z-score is -1.97.
Under GCAAACUAUUUGUCUGGUGTT against Ripk1 stands 0.7; under GGAUGAAGAUGAAAAGGAATT against Ube3a, -0.519.
Under CCAUCAUUGCUCGUAUUGGTT against Olfr656 stands -2.9 (active).
Next, GGUCUUUCCCAGGAUUCCATT against Rab19: -0.837; GGGUGCUCUGAAGAAGCAATT against Olfr488: -2.04 (active).
For GGUGUGUUCAGGAGUUGAUTT against Col12a1, the z-score was 0.505.
Under GGUGGAGAAAAAUGCAACATT against Clnk stands -0.429.
Regarding GGCCAAGUUUGACAAGGAATT against Nap1l5, the z-score was 2.32 (active).
Under GACCACAAUAUUGAGGAUCTT against Zfp119b stands -0.329; under GGCAAAGUGUCCCUCCGAATT against Skint7, 2.06 (active).
Next, GGUCUAUGUACUGUCCUGATT against Otop2: 0.0413; CCCAGUUAGAAUUGUUAUCTT against Snx16: 1.29; GCGUAUACCAUGCAGAUAUTT against Sigmar1: 1.05.
Next, GGGAUUAUACUAAUCCAACTT against Wdr45: 1.24; CCUCUUGAGGUCUCGUCAATT against Fam221b: -0.0968.
In the case of CGACCUGUUCGCCAUCAAATT against Scaf1, the z-score was 0.511.
In the case of GGGAGAAACCAUUUCAAGATT against Gm5084, the z-score is 0.0759.
Next, CCAGUAAGUUGCAUUCGAATT against Defb8: 0.675; CCAAGGUACUACUGGGAGATT against Sval3: 0.268.
Next, GGAGGAAGUUGAAAAUGAATT against Myom2: 0.157; GGACAUUAGCCAACACAUCTT against Scp2d1: 1.17; GGAUGCACUCAAGAAUUACTT against Ccdc65: 2.11 (active).
With CUCCUCAGUCAACAAGAACTT against Hoxc11, the z-score was 0.176.
Next, GGAGGUGGAAUCUUUCCCUTT against Aplp1: -1.68; GGUUACUAGAAAAGUGUUGTT against Olfr1489: 1.41.

The values above are taken from PubChem BioAssay AID1508600 (Functional Genomics Laboratory (NCATS/FGL), 2020).
